Active and inactive are the calls of the source.
Legend:
[1] = system: Human papillomavirus type 1a protein E7 (residues 44-93); experiment: small molecules binding HPV E7 44-93 – biochemical, small-molecule microarray, residues 44-93, 635 nm fluorescence, primary screen (AID 1108); details: fluorescence 635 nm, higher = more signal;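 further: E7 fragment applied at 1 µg/mL in TBST for 1 h at 4 C; score combines spot fluorescence with its signal to noise ratio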
[2] = hepatitis C replication reporter changes, two-sided – Huh7 cells, luciferase reporter, HCV replication inhibitor project, primary screen (AID 1109); details: Huh7 HCV replicon luciferase reporter, 48 h; higher = more signal;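 further: huh7 hepatoma cells harbouring a luciferase neomycin HCV replicon reporter; luciferase luminescence as measure of HCV replicon replication; test concentration not given here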
[3] = biological target: Left-right determination factor 2 (Homo sapiens) (UniProt O00292); experiment: small molecules binding LEFTY2 protein – biochemical, small-molecule microarray, 635 nm fluorescence scan, primary screen (AID 1110); details: higher = more signal
[4] = biological target: Calmodulin-1 (Homo sapiens) (UniProt P0DP23); experiment: small molecules binding calmodulin-1 with EGTA – biochemical, small-molecule microarray, Cy5-labelled CALM1, profiling panel (AID 1111); details: Cy5-CALM1 binding fluorescence, higher = more signal;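 further: labelled calmodulin applied in Tris saline Tween buffer holding calcium plus EGTA and DTT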
[5] = biological target: Calmodulin-1 (Homo sapiens) (UniProt P0DP23); experiment: small molecules binding Ca-loaded calmodulin-1 – biochemical, small-molecule microarray, Cy5-labelled CALM1, plus calcium, artefact control for SMM control-protein annotation, profiling panel (AID 1112); details: Cy5-CALM1 binding fluorescence, higher = more signal;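 further: score merges spot fluorescence with signal to noise from triplicate slides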
[6] = probe aWnt5a binding to arrayed compounds – biochemical, biotinylated probe, 635/667 nm fluorescence, primary screen (AID 1113); details: small-molecule microarray, higher = more signal;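 further: score merges 667 nm fluorescence intensity with signal-to-noise per printed feature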
[7] = probe aShh binding to arrayed compounds – biochemical, biotinylated probe, 635/667 nm fluorescence, primary screen (AID 1114); details: small-molecule microarray, higher = more signal;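 further: probe is biotin-labelled aShh protein from a stem cell growth factor screen; measures binding of labelled protein to compounds printed on the slide; score merges feature fluorescence at 667 nm with signal-to-noise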
[8] = probe aNog binding to arrayed compounds – biochemical, biotinylated probe, 635/667 nm fluorescence, primary screen (AID 1115); details: small-molecule microarray, higher = more signal;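 further: probe is biotinylated aNog protein used at 0.15 µg/mL for 1 h at 4 C; z-score combines 667 nm fluorescence of each spot with its signal to noise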
[9] = biological target: Torsin-1A-interacting protein 1 (Homo sapiens) (UniProt Q5JTV8); experiment: compound microarray binding of lysate hLAP1 – cell lysate, small-molecule microarray, COS7 lysate, 635/667 nm fluorescence, primary screen (AID 1116); details: 635 nm fluorescence, higher = more signal
[10] = biological target: Alpha-bungarotoxin (Bungarus multicinctus) (UniProt P60615); experiment: compounds binding labelled alpha-BTX control protein – biochemical, small-molecule microarray, Alexa647 label, 635/667 nm fluorescence, artefact control for SMM control protein annotation, profiling panel (AID 1117); details: alpha-BTX-A647 binding fluorescence, higher = more signal
Albumin (Bos taurus) = Albumin (Bos taurus) (UniProt P02769); experiment: compounds binding labelled BSA control protein – biochemical, small-molecule microarray, Alexa647 label, 635/667 nm fluorescence, artefact control for SMM control protein annotation, profiling panel (AID 1118); details: BSA-A647 binding, fluorescence 635 nm, higher = more signal;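 further: score merges 667 nm emission intensity and signal-to-noise per printed compound spot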
[11] = probe aXIP binding to arrayed compounds – biochemical, NeuroSMM set, 635/667 nm fluorescence, primary screen (AID 1119); details: small-molecule microarray, higher = more signal, called active from +8 up or from −8 down;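 further: probe is the protein aXip251-270 applied at 1 µg/mL to compound-printed slides; binding of probe to printed compounds measured as 667 nm fluorescence plus signal to noise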
[12] = probe aNOTCH3 binding on compound microarray – biochemical, small-molecule microarray, 635/667 nm fluorescence, primary screen (AID 1120); details: higher = more signal;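 further: probe is a biotin-tagged antibody raised against NOTCH3 rather than NOTCH3 protein; score merges spot fluorescence near 667 nm with spot signal to noise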
[13] = probe aNOTCH2 binding on compound microarray – biochemical, small-molecule microarray, 635/667 nm fluorescence, primary screen (AID 1121); details: higher = more signal;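 further: score merges feature fluorescence read at 667 nm with its signal to noise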
[14] = biological target: Carbonic anhydrase 2 (Homo sapiens) (UniProt P00918); experiment: compounds binding carbonic anhydrase 2 – biochemical, small-molecule microarray, Alexa647-labelled CAII, profiling panel (AID 1122); details: CAII-A647 binding fluorescence, higher = more signal
[15] = COS7 lysate on small-molecule microarray, probe aHis, 635 nm (AID 1123); details: COS7 cell lysate, fluorescence, higher = more signal;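 further: z-score combines 667nm fluorescence intensity with signal-to-noise per printed compound spot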
[16] = probe aLAP1 signal on lysate-treated microarray – cell lysate, small-molecule microarray, COS7 lysate, primary screen (AID 1124); details: probe aLAP1, fluorescence, higher = more signal;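 further: lysate comes from COS7 cells expressing LAP1 and is applied at 0.3 µg/mL; score merges spot fluorescence near 667 nm with signal-to-noise over triplicate slides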
Sam68 (KHDRBS1) = experiment: compounds binding KHDRBS1 protein – biochemical, small-molecule microarray, 635 nm fluorescence, primary screen (AID 1125); details: higher = more signal;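 further: score merges 667 nm channel intensity with signal to noise over triplicate slides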
[17] = system: Chordin-like protein 2 (CHRDL2); experiment: compounds binding chordin-like 2 – biochemical, small-molecule microarray, 635 nm fluorescence, primary screen (AID 1126); details: fluorescence 635 nm, higher = more signal;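 further: printed compound slides probed with Chrdl2 protein at 4 µg/mL for 1 h at 4 C; score merges 667 nm emission intensity with signal to noise over three replicate slides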
[18] = biological target: Concanavalin-A (Canavalia ensiformis) (UniProt P02866); experiment: compounds binding concanavalin A lectin – biochemical, small-molecule microarray, Alexa647 label, 635 nm, artefact control for SMM control protein annotation, primary screen (AID 1127); details: ConA-A647 binding fluorescence, higher = more signal;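 further: z combines 667 nm emission intensity with signal-to-noise across three replicate slides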
Chain of Concanavalin-A (Canavalia ensiformis) (P02866 whole entry, looked up): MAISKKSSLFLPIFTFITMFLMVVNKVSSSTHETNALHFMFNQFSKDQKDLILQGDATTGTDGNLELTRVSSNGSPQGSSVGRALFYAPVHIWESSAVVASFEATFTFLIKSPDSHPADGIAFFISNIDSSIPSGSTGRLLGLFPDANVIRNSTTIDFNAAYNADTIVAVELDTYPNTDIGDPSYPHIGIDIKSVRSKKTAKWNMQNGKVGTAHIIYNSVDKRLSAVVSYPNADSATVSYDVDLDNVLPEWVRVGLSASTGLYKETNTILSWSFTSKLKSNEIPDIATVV

Chain of Left-right determination factor 2 (Homo sapiens) (O00292 whole entry, looked up): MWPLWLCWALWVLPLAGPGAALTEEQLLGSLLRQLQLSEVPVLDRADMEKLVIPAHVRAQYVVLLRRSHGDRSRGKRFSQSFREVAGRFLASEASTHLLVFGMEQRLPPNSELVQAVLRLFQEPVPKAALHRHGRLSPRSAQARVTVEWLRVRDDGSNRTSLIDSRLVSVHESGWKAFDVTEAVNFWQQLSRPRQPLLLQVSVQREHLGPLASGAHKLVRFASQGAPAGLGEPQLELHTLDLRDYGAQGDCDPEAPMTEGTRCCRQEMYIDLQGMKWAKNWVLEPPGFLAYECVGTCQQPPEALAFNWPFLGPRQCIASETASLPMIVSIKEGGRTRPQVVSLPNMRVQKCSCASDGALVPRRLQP
Chain of Alpha-bungarotoxin (Bungarus multicinctus) (P60615 whole entry, looked up): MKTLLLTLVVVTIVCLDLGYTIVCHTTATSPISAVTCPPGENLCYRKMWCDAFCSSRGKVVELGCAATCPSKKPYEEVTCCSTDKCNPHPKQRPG
Chain of Albumin (Bos taurus) (P02769 whole entry, looked up): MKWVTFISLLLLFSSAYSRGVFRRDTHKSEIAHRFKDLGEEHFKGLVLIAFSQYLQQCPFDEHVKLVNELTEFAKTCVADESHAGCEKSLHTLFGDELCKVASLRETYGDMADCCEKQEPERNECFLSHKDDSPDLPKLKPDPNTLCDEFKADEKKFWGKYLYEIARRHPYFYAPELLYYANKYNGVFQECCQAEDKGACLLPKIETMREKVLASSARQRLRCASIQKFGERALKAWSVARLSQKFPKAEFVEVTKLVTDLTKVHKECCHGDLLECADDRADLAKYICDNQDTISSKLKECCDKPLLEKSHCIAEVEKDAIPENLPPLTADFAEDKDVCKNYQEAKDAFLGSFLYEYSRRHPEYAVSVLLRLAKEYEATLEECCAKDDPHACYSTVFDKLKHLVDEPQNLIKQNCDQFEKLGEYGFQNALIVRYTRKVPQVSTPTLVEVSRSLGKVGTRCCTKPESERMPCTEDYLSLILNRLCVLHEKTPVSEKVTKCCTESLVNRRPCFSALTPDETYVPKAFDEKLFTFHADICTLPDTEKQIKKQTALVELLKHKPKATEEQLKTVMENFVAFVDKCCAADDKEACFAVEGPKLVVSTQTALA
Chain of Torsin-1A-interacting protein 1 (Homo sapiens) (Q5JTV8 whole entry, looked up): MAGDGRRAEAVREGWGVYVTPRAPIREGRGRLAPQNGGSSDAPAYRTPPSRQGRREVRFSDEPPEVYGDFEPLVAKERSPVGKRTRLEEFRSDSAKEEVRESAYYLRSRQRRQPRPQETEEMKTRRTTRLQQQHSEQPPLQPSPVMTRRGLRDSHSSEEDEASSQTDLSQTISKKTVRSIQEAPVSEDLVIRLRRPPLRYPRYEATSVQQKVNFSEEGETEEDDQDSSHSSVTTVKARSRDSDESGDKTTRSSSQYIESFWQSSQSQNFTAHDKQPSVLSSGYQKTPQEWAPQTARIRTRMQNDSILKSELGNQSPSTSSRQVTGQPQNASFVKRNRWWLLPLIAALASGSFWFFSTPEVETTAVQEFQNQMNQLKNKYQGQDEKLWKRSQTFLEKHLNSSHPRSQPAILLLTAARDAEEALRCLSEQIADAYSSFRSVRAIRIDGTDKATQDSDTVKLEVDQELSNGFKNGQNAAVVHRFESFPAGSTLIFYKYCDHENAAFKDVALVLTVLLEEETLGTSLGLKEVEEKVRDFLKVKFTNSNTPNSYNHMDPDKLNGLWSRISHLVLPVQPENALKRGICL

SMILES | composite z-score [1] | z-score [2] | composite z-score [3] | composite z-score [4] | composite z-score [5] | composite z-score [6] | composite z-score [7] | composite z-score [8] | composite z-score [9] | composite z-score [10] | composite z-score (Albumin (Bos taurus)) | composite Z-score [11] | composite z-score [12] | composite z-score [13] | composite z-score [14] | composite z-score [15] | composite z-score [16] | composite z-score (Sam68 (KHDRBS1)) | composite z-score [17] | composite z-score [18]
O=C1C2=CC[C@H]3C(=O)N(C4CCCCC4)C(=O)[C@H]3[C@H]2[C@H](O)[C@@H]2O[C@H]12 | -1.46 | -5.43 | -0.0026 | -0.883 | -0.828 | -0.206 | -0.282 | -0.307 | -0.11 | -0.635 | 0.964 | -0.631 (inactive) | -0.199 | -0.149 | 0.335 | -0.888 | -0.17 | -2.02 | 0.0365 | -0.21
C[C@H]1C=CCC(=O)OC[C@H](C)C(=O)N2CCC[C@H]2C(=O)OC1 | -2.34 | -0.971 | 1.62 | -0.774 | -1.82 | -0.174 | -0.0709 | -0.137 | 1.71 | -0.477 | -0.68 | 0.472 (inactive) | -0.161 | -0.115 | -0.656 | -0.802 | 0.374 | -0.374 | 1.62 | -0.35
O=C(NCCC[N+]1=CC=NC1c1ccccc1)N1CCCc2nc(-c3ccc(Br)cc3)ccc21 (stereo not given) | 0.107 | -3.49 | 0.498 | 0.626 | 0.0894 | -0.0145 | 0.0141 | 0.0481 | 0.0439 | -0.436 | 0.452 | 0.762 (inactive) | -0.222 | -0.119 | -0.0214 | -0.382 | -0.264 | 0.152 | 0.421 | 0.605
COC(=O)CC=C[C@@H](C)[C@@H](C=NOC[C@@H](C)[C@H](OCc1ccccc1)C(C)C)OC | 0.281 | -0.759 | 0.364 | -0.481 | -0.79 | -0.096 | -0.19 | -0.116 | -0.062 | 0.215 | -0.469 | -0.235 (inactive) | -0.0647 | -0.124 | -0.12 | 0.266 | -0.61 | 0.447 | 0.386 | 0.102
COc1ccc(O[C@H]2C=C[C@@H](c3ccccc3)O[C@@H]2COC(=O)CCC(C)=NOC[C@@H](O)COCc2ccco2)cc1 | -0.82 | -0.681 | -4.63 | -2.11 | -2.04 | -0.449 | -0.267 | -0.715 | -2.94 | -1.65 | 0.214 | -0.22 (inactive) | -0.919 | -0.271 | -0.888 | -1.8 | -0.875 | -0.875 | -3.04 | -2.57
CC(C)(C)N1C(=O)[C@H]2[C@H]3[C@H](O)[C@H](O)CC(=NOC[C@@H](O)COCc4ccco4)[C@H]3CC[C@H]2C1=O | 0.39 | 0.61 | -0.203 | -0.0051 | -0.333 | -0.147 | -0.0471 | 0.0868 | 0.706 | 1.15 | 0.383 | -0.0443 (inactive) | -0.128 | -0.117 | 0.282 | 0.327 | 0.72 | 0.396 | 0.479 | 0.315
CC(C)=CCCC(C)=CCON=C1[C@H]2CCn3c(=O)n(-c4ccccc4)c(=O)n3[C@H]2[C@H](O)[C@@H]2O[C@H]12 | 1.35 | -3.17 | 0.802 | -0.198 | -0.807 | -0.154 | -0.102 | -0.061 | 0.458 | 0.514 | 0.271 | 0.0213 (inactive) | 0.185 | -0.14 | 0.464 | 1.18 | 0.353 | 1.22 | 1.02 | 0.763
CCOC(=O)[C@H](Cc1ccccc1)NC(=O)CCC1CC(OC(=O)NCc2cccc3ccccc23)CC2(CCCC(COC(=O)NCCOc3ccccc3)O2)O1 (stereo not given in full) | 1.35 | -0.795 | 0.628 | 0.653 | -0.378 | -0.176 | -0.493 | -0.347 | 0.166 | 0.594 | 0.0423 | 0.19 (inactive) | -0.16 | -0.0859 | 0.391 | 1.05 | 0.132 | 1.24 | 0.439 | 1.12
O=C1[C@H]2CCn3c(=O)n(Cc4cc5c(cc4Cl)OCO5)c(=O)n3[C@H]2[C@H](O)[C@@H]2O[C@H]12 | -0.552 | -1.94 | 0.269 | -0.806 | -0.697 | -0.295 | -0.237 | -0.492 | 0.054 | 0.389 | 0.662 | -0.0662 (inactive) | -0.15 | -0.14 | 0.29 | 0.242 | -0.14 | -0.435 | 0.716 | -0.0737
CON=C(C)CCN1CCCCc2nc(C)c(C)cc21 | -0.111 | -0.319 | 0.679 | -0.327 | -0.817 | 0.11 | -0.147 | -0.337 | 0.445 | -0.0996 | -0.16 | 0.414 (inactive) | 0.245 | 0.0207 | 0.53 | -0.0845 | -0.244 | 0.119 | 0.873 | -0.116

Source: PubChem BioAssay
